# Data: PubChem BioAssay (NCI)
# About 83,000 compounds went through this panel and 20% of them were active in at least one assay; those are over-represented in the sample as a whole.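 Growth was measured after 48 h exposure to one concentration of compound in 96-well plates. Values under 10 count as active.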 Activity calls are given as the source filed them.
# System: MDA-MB-435 melanoma
# Assay: NCI-60 one-dose screen, 48 h (100 = growth as untreated, 0 = no growth, -100 = all killed)
# Conditions: 10 µM unless noted
# Procedure: Growth inhibition of the MDA-MB-435 human Melanoma tumor cell line is measured as a screen for anti-cancer activity. Cells are grown in 96 well plates and exposed to the test compound for 48 hours. Compounds are tested at a single concentration, which is 10^-5 M for most compounds. The reported endpoint is percent growth (GI% or GIPRCNT), where numbers from 0 - 100% represent growth inhibition, and numbers from -100% - 0 represent cell death. For example, a value of 40 represents 60% growth inhibition. A value of 0 means no net growth occurred over the course of the experiment. A value of -40 indicates 40% of cells at the beginning of the experiment died by the end of the experiment. A value of -100 means all cells are dead at the end of the experiment.
# NCI-60 Human Tumor Cell Lines Screen was performed using the standard one-dose NCI protocol, which is described in more detail at https://dtp.cancer.gov/discovery_development/nci-60/default.htm.
# Compounds with GIPRCNT values below 10 were considered active. Activity score was based on GIPRCNT using the following formula: […]
# Score is 0 for GIPRCNT values of 100 or above, 50 for GIPRCNT values of 0, and 100 for GIPRCNT values of -100.
row,Compound,growth
1,CC(C)CSc1nc(NCCc2c[nH]c3ccccc23)c(C#N)c(-c2ccccc2)n1,71.7% (inactive)
2,CC(=O)Nc1cccc(Nc2nc(N[C@H]3CCCc4ccccc43)c3ccccc3n2)c1,102% (inactive)
3,CN(C)CCOc1ccc(C(=O)C2[C@H](c3ccc(Cl)cc3)[C@@H](c3ccccc3)NC23C(=O)Nc2ccc(Br)cc23)cc1 (stereo not given in full),-66.5% (active)
4,O=C(N/N=C/c1ccc(-c2ccc(O)cc2)o1)c1[nH]c2ccc(Br)cc2c1-c1ccccc1,-14.7% (active)
5,COc1ccc(C(=O)/C=C/c2cccc(Br)c2)cc1S(N)(=O)=O,-5.65% (active)
6,CC(=O)OC[C@@]1(C)C2CC[C@]3(C)C(CC=C4C5CC(C)(C)CC[C@]5(C(=O)Nc5ccc(Br)cc5)CC[C@]43C)[C@@]2(C)C[C@@H](OC(C)=O)[C@@H]1OC(C)=O (stereo not given in full),47.8% (inactive)
7,C=C1CC[C@@H]2[C@]3(C)COC(c4cn[nH]c4-c4ccc(C)cc4)O[C@@H]3CC[C@@]2(C)[C@@H]1C/C=C1/C(=O)OCC1O (stereo not given in full),-16.6% (active)
8,COc1cccc(/C=C/C(=O)c2ccc(OC)c(S(N)(=O)=O)c2)c1,34.1% (inactive)
9,COc1cc2oc(-c3cccc(C(=O)Nc4ccc(Cl)cc4)c3)cc(=O)c2c(OCCNC(=O)[C@@H](N)CCC(=O)O)c1OC,88.6% (inactive)
10,CCCCn1c(O)c(N=Nc2nc(-c3cc4ccccc4oc3=O)cs2)c2cc(Br)ccc21,111% (inactive)
11,COc1cc(CNC(=O)/C=C/c2ccc3c(c2)OCO3)ccc1OCc1cn(-c2ccc([N+](=O)[O-])cc2)nn1,101% (inactive)
12,COc1ccc(-c2ccnc(SCc3cc4ccccc4[nH]c3=O)n2)cc1,1.7% (active)
13,Cc1c(C(=O)NNC(=O)c2ccc(Cl)cc2)nnn1-c1ccc(Br)cc1,100% (inactive)
14,N/N=C(\N)c1c(N)nc(=S)[nH]c1-c1ccc(Cl)cc1Cl,111% (inactive)
15,CNC(=O)c1cc(Oc2ccc3nc(NC(=O)Nc4cccc(OC(F)(F)F)c4)sc3c2)ccn1,53.9% (inactive)
16,N#Cc1ccc(/C=N/NC(=O)c2[nH]c3ccc(Br)cc3c2-c2ccccc2)o1,-3.87% (active)
17,CC(C)CSc1nc(NCCc2c[nH]c3ccccc23)c(C#N)c(-c2ccc(Cl)cc2)n1,72.5% (inactive)
18,O=C(Cn1c(/C=C/c2cccc([N+](=O)[O-])c2)nc2ccccc2c1=O)Nc1ccccc1,94.3% (inactive)
19,Cc1cc2c(cc1Cl)C(=O)/C(=C/c1ccccc1)O2,19.7% (inactive)
20,COc1cc(OC)cc(C(=O)Nc2cccc(-c3cn(-c4ccc(S(N)(=O)=O)cc4)nn3)c2)c1,97.2% (inactive)

row,Compound,growth
1,CC1CCCCN1CCCNC(=O)N/C(N)=N/c1nc2ccccc2s1 (stereo not given),-35.2% (active)
2,COC1=C[C@]23CCC(=O)N2CCc2cc4c(cc2[C@@H]3[C@@H]1OC(=O)[C@H](C)O)OCO4,34.6% (inactive)
3,Cc1ccc(-c2nc(C#N)c(S(=O)(=O)N3CCN(S(=O)(=O)c4ccccc4)CC3)o2)cc1,30.1% (inactive)
4,O=C(/C=C/c1cccc(OCc2ccc(F)cc2)c1)c1nc2ccccc2[nH]1,68.8% (inactive)
5,COc1ccc(NC(=O)Cn2c(/C=C/c3cccc([N+](=O)[O-])c3)nc3ccccc3c2=O)cc1,99.8% (inactive)
6,COc1ccc(C(=O)/C=C/c2ccccc2Cl)cc1S(N)(=O)=O,117% (inactive)
7,CC12CC[C@@H]3[C@]4(C)COC(c5cn[nH]c5-c5ccc(Cl)cc5)O[C@@H]4CC[C@@]3(C)[C@@H]1CC(C1=CCOC1=O)O2 (stereo not given in full),47.7% (inactive)
8,CC(=O)Nc1ccc(C(=O)NC(=S)Nc2ccc(S(N)(=O)=O)cc2)cc1,97.5% (inactive)
9,COCOc1ccc2c(=O)c(C)c(C(=O)N[C@@H](Cc3ccccc3)C(O)C(=O)NCCc3ccc(OC)cc3)oc2c1 (stereo not given in full),115% (inactive)
10,COc1ccc(C(=O)/C=C/c2cccnc2)cc1S(N)(=O)=O,73.5% (inactive)
11,COc1ccc2[nH]cc(-c3nnc(N)nc3-c3c[nH]c4ncc(Br)cc34)c2c1,102% (inactive)
12,Cc1cc(=O)oc2cc(OCCCCOc3ccc(/C=C/C(=O)Nc4ccccc4N)cc3)ccc12,78.3% (inactive)
13,COc1ccc(C(SCCNCc2cc(N(C)C)ccn2)(c2ccccc2)c2ccccc2)cc1,-53.7% (active)
14,CSc1ccc(C(=O)Nc2ccc3nn(/C(C#N)=C/c4ccccn4)nc3c2)cc1,-44.9% (active)
15,CCCCCCCS(=O)(=O)N1CCCC(C(=O)Nc2nc3ccc(NC(=O)c4ccc(F)c(OC)c4F)cc3s2)C1 (stereo not given),72.2% (inactive)
16,COc1cc(OC)cc(-c2cc3ccc(N(C)C)cc3c(=O)[nH]2)c1,5.03% (active)
17,C#CCOc1cc(N(CC)CC)ccc1C(C(=O)NC(C)(C)C)N(C(=O)C1CCc2cc(F)ccc2O1)c1ccc(F)cc1 (stereo not given),54.4% (inactive)
18,CN1CCc2c(sc3ncnc(N/N=C/c4ccc(Cl)cc4Cl)c23)C1,-23.7% (active)
19,CCCCSc1nc(Nc2ccc(C(C)=O)cc2)c(C#N)c(-c2ccc(OC)cc2)n1,75.4% (inactive)
20,C(=C\c1cc(/C=C/c2ccccc2)c2ccccc2n1)/c1ccccc1,84.8% (inactive)
